# Test results published in PubChem BioAssay (EPA / NIEHS).
# Inconclusive results are not listed. Activity calls are given as the source filed them. Rule for the calls: active = hit-call score of the fitted dose curve at least 0.9, where 1 is the maximum; inconclusive = response in the unintended direction; inactive = score below 0.9.
# Test: ACEA_ER_80hr: ACEA Biosciences xCELLigence Real-Time Cell Analysis on Estrogen Receptor Agonism for Proliferation (AID 2282667)
# Conditions: T47D proliferation, impedance (xCELLigence), 80 h
# Experimental: ACEA_ER is a cell-based, single-readout assay that uses T47D, a human breast cell line, with measurements taken at 80 hours after chemical dosing in a 96-well plate, although TO2 (mc0.srcf) used a 384-well plate. Differences in plate size can be ignored given data normalization.ACEA_ER_80hr is one of two assay component(s) measured or calculated from the ACEA_ER assay. It is designed to make measurements of real-time cell-growth kinetics, a form of growth reporter, as detected with electrical impedance signals by Real-Time Cell Electrode Sensor (RT-CES) technology.Data from the assay component ACEA_ER_80hr was analyzed into 1 assay endpoint. This assay endpoint, ACEA_ER_80hr_Positive, was analyzed in the positive analysis fitting direction relative to DMSO as the negative control and baseline of activity. Using a type of growth reporter, measures of the cells for gain-of-signal activity can be used to understand the signaling at the pathway-level as they relate to the gene ESR1. Furthermore, this assay endpoint can be referred to as a primary readout, because this assay has produced multiple assay endpoints where this one serves a signaling function. To generalize the intended target to other relatable targets, this assay endpoint is annotated to the nuclear receptor intended target family, where the subfamily is steroidal.
# The xCELLigence system Multi-E-Plate stations were used to measure the time-dependent response to chemicals. Each compound was tested in an eight-point, 1:4 serial dilution series starting at a maximum final concentration of 100 uM. A maximum starting concentration of 0.5% DMSO was present in the 100 uM chemical samples and was diluted along with the test article dilution series. The screen was performed in biological duplicate using two separate, 96-well, E-Plates 96 for each dilution series (n = 2). Positive controls (MG132 and E2) and a negative control (assay media) were tested in quadruplicate on each testing plate. […] Reference compounds were tested with 8 concentrations with 1:5 serial dilutions. All screening was carried out by ACEA Biosciences, Inc. (San Diego, CA). T-47D cells purchased from ATCC were maintained in RPMI1640 media supplemented with 10% characterized fetal bovine serum (FBS). […] Cells were then detached and seeded in E-Plates 96 in assay medium. After overnight monitoring of growth once every hour, compounds were added to […] cells and remained in the medium until the end of the experiment. Cellular responses were then recorded once every 5 min for the first 5 h, and once every hour for an additional 100 h.
Structure (SMILES),outcome,AC50
CCOC(OCC)OCC,inactive,
O=C(c1ccccc1)c1ccc(O)cc1O,,1880 nM (active)
C[Si](Cl)(Cl)CCC(F)(F)C(F)(F)C(F)(F)C(F)(F)C(F)(F)C(F)(F)F,inactive,
COc1ccccc1C=O,inactive,
CSc1ccc(O)cc1C,inactive,
NC(=O)C(F)(F)C(F)(F)C(F)(F)C(F)F,inactive,
C[Si](C)O[Si](C)C,inactive,
CC(=O)CCC(C)C,inactive,
C=CC(=O)OCCC(F)(F)C(F)(F)C(F)(F)C(F)(F)F,,17100 nM (active)
CCCCCCCCn1sc(Cl)c(Cl)c1=O,,23 nM (active)
Cc1ccc(S(=O)(=O)C(I)I)cc1,inactive,
C=CCOC(=O)CC(C)C,inactive,
CN(C(=O)C(F)(F)C(F)(F)C(F)(F)F)[Si](C)(C)C,inactive,
CCCCCCCC/C=C\CCCCCCCC(=O)N(C)CC(=O)O,inactive,
CC(C)(C)c1cc(CCC(=O)NCCCCCCNC(=O)CCc2cc(C(C)(C)C)c(O)c(C(C)(C)C)c2)cc(C(C)(C)C)c1O,,50000 nM (active)
CCCCCCCC/C=C\CCCCCCCC(=O)OCC(O)CO (stereo not given),inactive,
C#CC(O)CCC (stereo not given),inactive,
C[C@]12CC[C@H]3C(=CCc4cc(O)ccc43)[C@@H]1CCC2=O,,1.43 nM (active)
C=CC(=O)OCC(F)(F)C(F)(F)C(F)(F)COC(=O)C=C,inactive,
CCCCOC(=O)C(C)O (stereo not given),inactive,

Structure (SMILES),outcome,AC50
CC(C)(C)c1cc(Cc2cc(C(C)(C)C)c(O)c(C(C)(C)C)c2)cc(C(C)(C)C)c1O,inactive,
FC(F)(F)C(F)(F)C(F)(F)C(F)(F)C(F)(F)C(F)(F)CC[Si](Cl)(Cl)Cl,inactive,
CCOC(=O)CCC(C)=O,inactive,
O=C(O)CCC(F)(F)C(F)(F)C(F)(F)C(F)(F)C(F)(F)C(F)(F)C(F)(F)F,inactive,
CCC/C=C/CO,inactive,
CC1=CC2C3C=CC(C3)C2C1C (stereo not given),inactive,
Cc1cnccn1,inactive,
CCC(Cc1c(I)cc(I)c(N)c1I)C(=O)O (stereo not given),,15500 nM (active)
CC(C)Nc1ccc(NC(C)C)c2c1C(=O)c1ccccc1C2=O,inactive,
O=C=Nc1cccc2c(N=C=O)cccc12,inactive,
O=S(=O)(O)CCC(F)(F)C(F)(F)C(F)(F)C(F)(F)C(F)(F)C(F)(F)C(F)(F)C(F)(F)F,inactive,
Cc1cc(C)c(O)c(C(C)(C)C)c1,inactive,
N#Cc1ccccc1O,inactive,
CCCCC(CC)COC(=O)c1ccc(N(C)C)cc1 (stereo not given),inactive,
CCCCCCCCCCCCC[N+](C)(C)Cc1ccccc1,inactive,
Oc1ccc(C2(c3ccc(O)c(C4CCCCC4)c3)CCCCC2)cc1C1CCCCC1,inactive,
OCCCCC(F)(F)C(F)(F)C(F)(F)C(F)(F)F,inactive,
OCC(F)(F)C(F)(F)C(F)(F)C(F)(F)C(F)(F)C(F)(F)CO,,291 nM (active)
COC(F)(C(F)F)C(F)(F)F (stereo not given),inactive,
NC(=O)C(F)(F)C(F)(F)C(F)(F)C(F)(F)C(N)=O,inactive,
